Experimental data as given in PubChem BioAssay (Tox21).
Inconclusive results are not listed. A call without a number means that no potency is given here. Active and inactive are the calls of the source. Calls follow the shape of the dose curve; as a rule, active = well fitted curve in the direction sought with a large enough effect in the repeat runs; inconclusive = weak or mixed curves; inactive = no such curve, though single readings can be large; an effect the other way counts as inactive or inconclusive.

Tests used:
[1] = qHTS assay to identify small molecule antagonists of the glucocorticoid receptor (GR) signaling pathway - cell viability counter screen (AID 720693); also: nearly all actives have a fitted effect of over 55% in size
[2] = qHTS assay for identifying genotoxic compounds that show differential cytotoxicity against isogenic chicken DT40 cell lines with known DNA damage response pathways - wild type cell line (AID 743012); also: nearly all actives have a fitted effect of over 60% in size; also: potency is read from the fitted curve at half-maximal effect
Method in brief: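 300 wt DT40 cells/well; cpd (DMSO) pintool-transferred after ~0.5 h at 37 C/5% CO2; 40 h incubation; CellTiter-Glo added, 30 min RT; luminescence read.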

[3] = qHTS assay for identifying genotoxic compounds that show differential cytotoxicity against isogenic chicken DT40 cell lines with known DNA damage response pathways - Rev3 mutant cell line (AID 743014); also: nearly all actives have a fitted effect of over 55% in size; also: potency is read from the fitted curve at half-maximal effect
[4] = qHTS assay to identify small molecule antagonists of the androgen receptor (AR) signaling pathway - cell viability counter screen (AID 743033; also: nearly all actives have a fitted effect of over 45% in size)
[5] = qHTS assay to identify small molecule antagonists of the androgen receptor (AR) signaling pathway using the MDA cell line - cell viability counter screen (AID 743041; also: nearly all actives have a fitted effect of over 45% in size)
Method in brief: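 Cytotoxicity counter screen: MDA-kb2 AR-luc cells, compound + R1881, 16 h, 37C, 0% CO2; CellTiter-Fluor added at 15.5 h, fluorescence read after 30 min.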

[6] = qHTS assay for identifying genotoxic compounds that show differential cytotoxicity against isogenic chicken DT40 cell lines with known DNA damage response pathways - Rad54/Ku70 mutant cell line (AID 743015); also: nearly all actives have a fitted effect of over 60% in size; also: potency is read from the fitted curve at half-maximal effect

SMILES	Potency [1]	Potency [2]	Potency [3]	Potency [4]	Potency [5]	Potency [6]
OC(CCN1CCCCC1)(c1ccccc1)C1CCCCC1 (stereo not drawn)	inactive	26.6 µM (active)	inactive	inactive	inactive	
CC(=O)c1ccc2c(c1)[C@H](NC(=O)c1ccc(F)cc1)[C@@H](O)C(C)(C)O2	inactive	inactive	inactive	inactive	inactive	inactive
CCOC(=O)[C@H](CCc1ccccc1)N[C@H]1CCc2ccccc2N(CC(=O)O)C1=O	inactive	11.9 µM (active)	23.7 µM (active)		inactive	21.1 µM (active)
O=C(Nc1ccccc1)OCC(CN1CCCCC1)OC(=O)Nc1ccccc1 (stereo not drawn)	inactive	inactive	inactive	inactive		
CC(C)(C)c1cc(CCC(=O)OCC(COC(=O)CCc2cc(C(C)(C)C)c(O)c(C(C)(C)C)c2)(COC(=O)CCc2cc(C(C)(C)C)c(O)c(C(C)(C)C)c2)COC(=O)CCc2cc(C(C)(C)C)c(O)c(C(C)(C)C)c2)cc(C(C)(C)C)c1O	inactive	inactive	inactive	inactive		
Cc1ccc(C(N)=O)cc1N	inactive	inactive	inactive	inactive	inactive	
CCCCCCCCN(C)C	inactive	inactive	inactive	inactive		
Cc1ccc(C(C)c2ccc(C)c(C)c2)cc1C	inactive	inactive	inactive	inactive	inactive	
NC1CCN(c2nc3c(cc2F)c(=O)c(C(=O)O)cn3-c2ccc(F)cc2F)C1 (stereo not drawn)	inactive	10.6 µM (active)	13.3 µM (active)		inactive	18.8 µM (active)
CC(=O)OC/C=C/c1ccccc1	inactive	inactive	inactive		inactive	inactive
